{
  "source": "the supplement of paper PMC11219838",
  "data": [
    {"tested_on": "Ditylenchus dipsaci", "test": "proportion of mobile D. dipsaci (mixed stage) relative to DMSO control (fraction of DMSO control); higher = more viable, less nematicidal, active = 0.86 or less; extreme values may be limits of the assay", "details": "60 µM; 5 days; temperature: 20 °C", "how_it_was_run": "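Ditylenchus dipsaci nematodes were cultured on pea plants in Gamborg B-5 agar, then extracted into water through a filter funnel, and roughly 20 worms in distilled water were placed in each well of a 96-well plate. Compound was pinned in to a final concentration of 60 µM (0.6% v/v DMSO), and the sealed plates were shaken at 200 rpm for 5 days at 20 °C. Mobile worms were counted under the microscope after 2 µL of 1 M NaOH was added. Mobility is given relative to DMSO controls as the mean of two biological replicates.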", "values": [
      {"smiles": "O=C(CSc1nnc(-c2cccnc2)o1)c1ccc(Br)cc1", "proportion of mobile D. dipsaci": "1 (inactive)"},
      {"smiles": "COc1ccc(-c2nnc(SCC(=O)Nc3ccc(C(C)C)cc3)o2)cc1", "proportion of mobile D. dipsaci": "1 (inactive)"},
      {"smiles": "Cc1ccccc1OCc1nc(-c2cccs2)no1", "proportion of mobile D. dipsaci": "1 (inactive)"},
      {"smiles": "Brc1ccc(-c2noc(COc3ccc4c(c3)OCO4)n2)cc1", "proportion of mobile D. dipsaci": "1 (inactive)"},
      {"smiles": "Brc1ccc(-c2noc(-c3ccc4c(c3)OCO4)n2)cc1", "proportion of mobile D. dipsaci": "1 (inactive)"},
      {"smiles": "c1csc(-c2nnc(-c3cccs3)o2)c1", "proportion of mobile D. dipsaci": "0.769 (active)"},
      {"smiles": "Cc1ccc(-c2noc(-c3ccc(C)cc3)n2)cc1", "proportion of mobile D. dipsaci": "1 (inactive)"},
      {"smiles": "CC(C)Oc1ccc(-c2nc(-c3cccnc3)no2)cc1", "proportion of mobile D. dipsaci": "0.675 (active)"},
      {"smiles": "O=C(CSc1nnc(-c2ccncc2)o1)Nc1ccccc1Cl", "proportion of mobile D. dipsaci": "1 (inactive)"},
      {"smiles": "O=C(CSc1nnc(-c2ccccc2Cl)o1)Nc1ccc(Br)cn1", "proportion of mobile D. dipsaci": "1 (inactive)"},
      {"smiles": "COc1ccc(-c2noc(CSc3nc4cc(C)ccc4[nH]3)n2)cc1", "proportion of mobile D. dipsaci": "1 (inactive)"},
      {"smiles": "Cc1cc(OCc2nc(-c3ccccn3)no2)ccc1Cl", "proportion of mobile D. dipsaci": "1 (inactive)"},
      {"smiles": "CCCCCSc1nnc(-c2ccc(Cl)cc2Cl)o1", "proportion of mobile D. dipsaci": "1 (inactive)"},
      {"smiles": "COc1ccc(NC(=O)c2ccccc2-c2nc(-c3ccccc3C)no2)cc1", "proportion of mobile D. dipsaci": "1 (inactive)"},
      {"smiles": "CCN(C(=O)CSc1nnc(-c2ccncc2)o1)c1ccccc1", "proportion of mobile D. dipsaci": "1 (inactive)"},
      {"smiles": "CCc1ccc(OCc2nc(-c3ccccn3)no2)cc1", "proportion of mobile D. dipsaci": "1 (inactive)"},
      {"smiles": "c1ccc(COc2cccc(-c3nc(-c4ccccn4)no3)c2)cc1", "proportion of mobile D. dipsaci": "1 (inactive)"},
      {"smiles": "CCCCc1ccc(-c2nc(-c3cccnc3)no2)cc1", "proportion of mobile D. dipsaci": "1 (inactive)"},
      {"smiles": "Cc1ccc(-c2nc(-c3cccnc3)no2)c(C)c1", "proportion of mobile D. dipsaci": "1 (inactive)"},
      {"smiles": "O=C(CSc1nnc(-c2ccccc2Cl)o1)NCc1ccco1", "proportion of mobile D. dipsaci": "1 (inactive)"},
      {"smiles": "Cc1nc(CSc2nnc(-c3ccccc3)o2)cs1", "proportion of mobile D. dipsaci": "1 (inactive)"},
      {"smiles": "CCc1ccc(OCc2nc(-c3cccc(OC)c3)no2)cc1", "proportion of mobile D. dipsaci": "1 (inactive)"},
      {"smiles": "COc1ccc(Cl)cc1-c1nc(-c2ccc3c(c2)OCO3)no1", "proportion of mobile D. dipsaci": "1 (inactive)"},
      {"smiles": "COc1ccc(-c2noc(-c3ccccc3C(=O)Nc3cccc(C)c3C)n2)cc1", "proportion of mobile D. dipsaci": "1 (inactive)"},
      {"smiles": "Cc1cccc(-c2nc(-c3ccc(Br)cc3)no2)c1", "proportion of mobile D. dipsaci": "1 (inactive)"},
      {"smiles": "Cc1ccc(OCc2nc(-c3ccccc3)no2)cc1C", "proportion of mobile D. dipsaci": "1 (inactive)"},
      {"smiles": "COc1ccccc1-c1nc(-c2ccccc2)no1", "proportion of mobile D. dipsaci": "1 (inactive)"},
      {"smiles": "Cc1ccc(OCc2nc(-c3ccc4c(c3)OCO4)no2)cc1C", "proportion of mobile D. dipsaci": "1 (inactive)"},
      {"smiles": "CCCC(=O)Nc1ccccc1-c1nc(-c2ccccn2)no1", "proportion of mobile D. dipsaci": "1 (inactive)"},
      {"smiles": "Fc1ccc(-c2nc(-c3ccc(Cl)cc3)no2)cc1", "proportion of mobile D. dipsaci": "1 (inactive)"},
      {"smiles": "Clc1ccc(-c2noc(COc3ccccc3Cl)n2)cc1", "proportion of mobile D. dipsaci": "1 (inactive)"},
      {"smiles": "Cc1ccc(-c2noc(CSc3nc(C)cc(C)n3)n2)cc1", "proportion of mobile D. dipsaci": "1 (inactive)"},
      {"smiles": "c1ccc(-c2noc(COc3ccc4c(c3)CCCC4)n2)cc1", "proportion of mobile D. dipsaci": "1 (inactive)"},
      {"smiles": "Cc1cc(OCc2nc(-c3ccncc3)no2)c(C)cc1Br", "proportion of mobile D. dipsaci": "1 (inactive)"},
      {"smiles": "O=C(CSc1nnc(-c2ccccc2Cl)o1)NCc1ccccc1", "proportion of mobile D. dipsaci": "1 (inactive)"},
      {"smiles": "Clc1ccc(-c2noc(-c3ccncc3)n2)cc1", "proportion of mobile D. dipsaci": "1 (inactive)"},
      {"smiles": "COc1ccc(-c2nnc(SCc3ccccc3)o2)cc1", "proportion of mobile D. dipsaci": "1 (inactive)"},
      {"smiles": "CCSc1nnc(-c2ccc(Cl)cc2)o1", "proportion of mobile D. dipsaci": "0 (active)"},
      {"smiles": "N#Cc1ccccc1CSc1nnc(-c2ccncc2)o1", "proportion of mobile D. dipsaci": "1 (inactive)"}
    ]}
  ]
}
